From ChEMBL document CHEMBL1961873, “Compounds: GSK PKIS; Assays: Nanosyn kinase panel” (2012)
Values joined by “and” are separate entries in the source; they are usually repeats but may differ in a detail not shown here. Equal entries are not always repeated.

Experiments:
[1] = target: Serine/threonine-protein kinase MRCK alpha (Homo sapiens) (UniProt Q5VT25); details: at 0.1 µM
[2] = target: Serine/threonine-protein kinase MRCK alpha (Homo sapiens) (UniProt Q5VT25); details: at 1 µM
[3] = target: Serine/threonine-protein kinase MRCK beta (Homo sapiens) (UniProt Q9Y5S2); details: at 0.1 µM
Serine/threonine-protein kinase MRCK beta (Homo sapiens), sequence (Q9Y5S2 whole entry): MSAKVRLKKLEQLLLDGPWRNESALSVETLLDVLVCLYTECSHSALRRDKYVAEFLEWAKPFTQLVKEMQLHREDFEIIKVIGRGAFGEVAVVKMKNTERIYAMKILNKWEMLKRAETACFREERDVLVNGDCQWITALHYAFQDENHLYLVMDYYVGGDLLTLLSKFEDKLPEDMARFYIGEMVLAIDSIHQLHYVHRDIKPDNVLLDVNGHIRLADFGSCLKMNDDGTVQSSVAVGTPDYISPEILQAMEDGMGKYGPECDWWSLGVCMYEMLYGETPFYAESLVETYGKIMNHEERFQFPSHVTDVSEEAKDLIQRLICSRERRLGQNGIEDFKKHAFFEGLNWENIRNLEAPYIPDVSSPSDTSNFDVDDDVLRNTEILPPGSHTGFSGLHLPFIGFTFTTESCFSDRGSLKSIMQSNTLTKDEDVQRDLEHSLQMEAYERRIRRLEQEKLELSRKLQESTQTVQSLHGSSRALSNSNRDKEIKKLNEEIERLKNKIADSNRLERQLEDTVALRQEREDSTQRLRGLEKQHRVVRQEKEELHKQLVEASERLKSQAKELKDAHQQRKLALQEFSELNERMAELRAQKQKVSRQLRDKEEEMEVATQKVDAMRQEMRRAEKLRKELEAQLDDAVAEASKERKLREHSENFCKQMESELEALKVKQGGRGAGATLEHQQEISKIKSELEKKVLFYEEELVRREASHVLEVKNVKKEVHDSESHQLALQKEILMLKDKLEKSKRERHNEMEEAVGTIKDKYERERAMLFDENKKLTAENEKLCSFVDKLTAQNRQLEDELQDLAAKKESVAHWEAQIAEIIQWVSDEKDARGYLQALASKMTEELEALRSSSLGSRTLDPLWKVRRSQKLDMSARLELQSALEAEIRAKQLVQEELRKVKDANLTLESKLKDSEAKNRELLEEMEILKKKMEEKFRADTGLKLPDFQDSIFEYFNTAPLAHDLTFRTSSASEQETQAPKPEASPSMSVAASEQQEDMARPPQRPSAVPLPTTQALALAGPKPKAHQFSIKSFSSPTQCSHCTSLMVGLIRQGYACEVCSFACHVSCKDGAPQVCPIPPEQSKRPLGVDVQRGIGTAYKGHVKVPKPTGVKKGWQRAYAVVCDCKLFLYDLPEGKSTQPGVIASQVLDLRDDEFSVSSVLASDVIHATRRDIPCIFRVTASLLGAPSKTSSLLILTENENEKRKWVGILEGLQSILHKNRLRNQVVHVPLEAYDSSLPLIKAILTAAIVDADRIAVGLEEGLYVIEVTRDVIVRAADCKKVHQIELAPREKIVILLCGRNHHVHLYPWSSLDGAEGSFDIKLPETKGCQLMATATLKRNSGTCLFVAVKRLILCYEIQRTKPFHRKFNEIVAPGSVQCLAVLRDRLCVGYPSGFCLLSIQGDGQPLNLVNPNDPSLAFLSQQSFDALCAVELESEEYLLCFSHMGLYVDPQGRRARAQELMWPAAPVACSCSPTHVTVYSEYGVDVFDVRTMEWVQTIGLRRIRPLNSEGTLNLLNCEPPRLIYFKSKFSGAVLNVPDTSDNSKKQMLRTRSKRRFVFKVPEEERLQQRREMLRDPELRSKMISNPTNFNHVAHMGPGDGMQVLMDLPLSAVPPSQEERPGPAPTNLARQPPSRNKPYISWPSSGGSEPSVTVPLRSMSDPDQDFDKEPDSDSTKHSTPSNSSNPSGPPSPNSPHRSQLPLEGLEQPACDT

[4] = target: Serine/threonine-protein kinase MRCK beta (Homo sapiens) (UniProt Q9Y5S2); details: at 1 µM
[5] = target: Ribosomal protein S6 kinase alpha-5 (Homo sapiens) (UniProt O75582); details: at 0.1 µM
Ribosomal protein S6 kinase alpha-5 (Homo sapiens), sequence (O75582 whole entry, looked up): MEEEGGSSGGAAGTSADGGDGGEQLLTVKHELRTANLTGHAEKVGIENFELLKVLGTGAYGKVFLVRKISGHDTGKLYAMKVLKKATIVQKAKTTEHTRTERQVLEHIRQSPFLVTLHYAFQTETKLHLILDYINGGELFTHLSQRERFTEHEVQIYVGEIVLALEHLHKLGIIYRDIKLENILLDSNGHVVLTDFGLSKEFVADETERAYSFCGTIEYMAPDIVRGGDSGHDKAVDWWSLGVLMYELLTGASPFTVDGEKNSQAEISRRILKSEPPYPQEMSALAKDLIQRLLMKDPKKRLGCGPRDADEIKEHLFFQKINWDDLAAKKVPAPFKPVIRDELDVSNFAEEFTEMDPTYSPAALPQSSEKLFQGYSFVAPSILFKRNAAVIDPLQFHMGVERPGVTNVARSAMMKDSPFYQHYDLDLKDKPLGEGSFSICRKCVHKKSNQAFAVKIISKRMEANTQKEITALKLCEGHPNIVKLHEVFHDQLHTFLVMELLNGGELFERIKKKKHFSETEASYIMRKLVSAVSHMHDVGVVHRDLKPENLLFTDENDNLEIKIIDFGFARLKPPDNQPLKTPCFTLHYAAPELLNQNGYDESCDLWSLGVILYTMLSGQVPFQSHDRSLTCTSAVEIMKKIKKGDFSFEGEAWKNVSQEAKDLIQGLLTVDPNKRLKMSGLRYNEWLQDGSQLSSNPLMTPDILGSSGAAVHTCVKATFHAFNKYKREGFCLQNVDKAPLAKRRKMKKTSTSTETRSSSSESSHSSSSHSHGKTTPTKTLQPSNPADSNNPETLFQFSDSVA

[6] = target: Ribosomal protein S6 kinase alpha-5 (Homo sapiens) (UniProt O75582); details: at 1 µM
[7] = target: Ribosomal protein S6 kinase alpha-4 (Homo sapiens) (UniProt O75676); details: at 0.1 µM
Ribosomal protein S6 kinase alpha-4 (Homo sapiens), sequence (O75676 whole entry, looked up): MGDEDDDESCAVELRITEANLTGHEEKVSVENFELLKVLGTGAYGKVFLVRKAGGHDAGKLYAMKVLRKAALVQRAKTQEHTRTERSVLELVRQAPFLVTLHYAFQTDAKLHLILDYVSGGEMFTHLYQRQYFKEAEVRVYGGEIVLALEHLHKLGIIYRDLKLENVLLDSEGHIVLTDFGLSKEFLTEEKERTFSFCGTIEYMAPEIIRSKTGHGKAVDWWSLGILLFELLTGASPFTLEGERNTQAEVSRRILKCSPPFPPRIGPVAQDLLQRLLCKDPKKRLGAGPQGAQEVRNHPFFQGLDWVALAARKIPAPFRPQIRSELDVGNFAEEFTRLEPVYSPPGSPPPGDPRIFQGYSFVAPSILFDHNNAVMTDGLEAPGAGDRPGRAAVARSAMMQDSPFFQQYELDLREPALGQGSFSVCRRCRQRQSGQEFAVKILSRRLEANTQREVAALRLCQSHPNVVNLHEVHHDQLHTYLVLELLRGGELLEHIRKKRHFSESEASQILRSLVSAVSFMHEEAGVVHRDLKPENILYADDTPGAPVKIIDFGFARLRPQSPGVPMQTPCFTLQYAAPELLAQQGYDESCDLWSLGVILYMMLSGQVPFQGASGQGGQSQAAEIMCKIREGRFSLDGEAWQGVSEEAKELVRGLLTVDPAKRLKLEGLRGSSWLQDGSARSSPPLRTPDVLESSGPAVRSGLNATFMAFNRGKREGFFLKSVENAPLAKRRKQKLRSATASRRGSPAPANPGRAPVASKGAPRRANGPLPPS

[8] = target: Ribosomal protein S6 kinase alpha-4 (Homo sapiens) (UniProt O75676); details: at 1 µM
[9] = target: Ribosomal protein S6 kinase beta-1 (Homo sapiens) (UniProt P23443); details: at 0.1 µM
[10] = target: Ribosomal protein S6 kinase beta-1 (Homo sapiens) (UniProt P23443); details: at 1 µM

Serine/threonine-protein kinase MRCK alpha (Homo sapiens), sequence (Q5VT25 whole entry): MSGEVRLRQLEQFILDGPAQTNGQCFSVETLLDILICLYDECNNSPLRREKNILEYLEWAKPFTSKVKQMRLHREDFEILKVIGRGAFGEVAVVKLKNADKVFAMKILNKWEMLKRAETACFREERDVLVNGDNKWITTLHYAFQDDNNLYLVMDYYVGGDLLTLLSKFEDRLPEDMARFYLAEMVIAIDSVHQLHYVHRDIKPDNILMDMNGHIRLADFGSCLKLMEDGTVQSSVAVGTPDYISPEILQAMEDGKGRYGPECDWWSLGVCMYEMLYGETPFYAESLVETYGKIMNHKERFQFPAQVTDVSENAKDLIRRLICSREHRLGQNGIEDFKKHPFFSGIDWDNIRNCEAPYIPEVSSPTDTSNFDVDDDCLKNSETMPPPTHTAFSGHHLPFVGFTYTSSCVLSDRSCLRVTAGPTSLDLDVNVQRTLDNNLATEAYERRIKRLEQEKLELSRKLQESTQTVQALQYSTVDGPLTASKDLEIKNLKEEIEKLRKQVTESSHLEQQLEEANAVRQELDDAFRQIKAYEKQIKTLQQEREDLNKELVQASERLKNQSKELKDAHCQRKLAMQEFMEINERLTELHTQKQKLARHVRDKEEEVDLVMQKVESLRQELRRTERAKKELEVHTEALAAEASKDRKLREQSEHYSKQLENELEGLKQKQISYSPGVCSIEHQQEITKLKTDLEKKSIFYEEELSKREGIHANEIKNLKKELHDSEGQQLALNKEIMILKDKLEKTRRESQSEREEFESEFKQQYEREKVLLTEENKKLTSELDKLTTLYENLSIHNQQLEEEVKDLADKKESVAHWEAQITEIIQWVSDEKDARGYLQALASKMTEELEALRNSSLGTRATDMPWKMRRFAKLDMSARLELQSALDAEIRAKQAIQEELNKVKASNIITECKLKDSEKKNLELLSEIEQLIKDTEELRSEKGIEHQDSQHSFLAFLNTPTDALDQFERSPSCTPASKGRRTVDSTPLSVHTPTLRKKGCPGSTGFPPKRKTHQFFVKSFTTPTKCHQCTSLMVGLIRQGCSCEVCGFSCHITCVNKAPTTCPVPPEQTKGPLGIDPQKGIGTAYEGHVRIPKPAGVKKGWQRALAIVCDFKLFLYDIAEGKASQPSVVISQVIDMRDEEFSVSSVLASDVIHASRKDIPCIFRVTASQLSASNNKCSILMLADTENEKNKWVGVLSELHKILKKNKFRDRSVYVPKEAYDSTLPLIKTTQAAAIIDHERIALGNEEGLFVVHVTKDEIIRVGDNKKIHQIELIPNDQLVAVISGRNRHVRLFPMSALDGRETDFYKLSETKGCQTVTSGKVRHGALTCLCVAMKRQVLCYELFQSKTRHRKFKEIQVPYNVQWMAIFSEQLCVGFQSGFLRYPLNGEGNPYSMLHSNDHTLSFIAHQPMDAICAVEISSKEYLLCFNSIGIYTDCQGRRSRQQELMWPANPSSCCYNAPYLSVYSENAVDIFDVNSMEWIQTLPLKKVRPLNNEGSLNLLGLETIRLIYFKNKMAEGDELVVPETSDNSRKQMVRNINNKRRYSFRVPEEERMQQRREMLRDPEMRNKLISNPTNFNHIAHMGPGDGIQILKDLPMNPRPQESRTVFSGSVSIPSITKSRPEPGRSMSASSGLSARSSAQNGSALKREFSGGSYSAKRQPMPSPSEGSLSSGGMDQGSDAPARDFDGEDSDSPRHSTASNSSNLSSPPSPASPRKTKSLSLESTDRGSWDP

SMILES	inhibition [1]	inhibition [2]	inhibition [3]	inhibition [4]	inhibition [5]	inhibition [6]	inhibition [7]	inhibition [8]	inhibition [9]	inhibition [10]
CNC(=O)c1cncc(/C=C/c2ccccc2C)c1	-0.01%	2.94%	-0.34%	0.83%	3.42%	6.01%	2.58%	4.27%	-0.48%	1.97%
Nc1nccc(-c2c(-c3ccc(F)cc3)ncn2C2CCNCC2)n1	0.35% and 0.18%	2.58% and 5.06%	0.52% and 1.07%	1.72% and 3.43%	-2.32% and -0.28%	-1.5% and 1.46%	-1.86% and 0.59%	-1.17% and 2.2%	-1.49% and 0.02%	-0.77% and 0.22%
COc1cc(N2CCN(C(C)C)CC2)ccc1Nc1nc(Nc2cccc(F)c2C(=O)O)c2cc[nH]c2n1	-0.32%	1.08%	-1.28%	0.34%	2.89%	3.87%	0.48%	2.67%	1.22%	2.81%
CCS(=O)(=O)c1ccc(OC)c(Nc2ncc(-c3cccc(F)c3)o2)c1	4.37%	2.99%	0.15%	0.78%	5.29%	7.75%	4.36%	5.01%	2.77%	5.19%
Fc1ccc(Nc2nccc(-c3c(-c4ccc(C(F)(F)F)cc4)nn4ncccc34)n2)cc1F	-0.28%	-1.12%	-0.35%	1.04%	2.66%	2.7%	-0.61%	2%	1.31%	0.33%
N#Cc1ccc2c(-c3ccnc(NC4CC4)n3)c(-c3ccc(F)cc3)nn2c1	0.79%	0.87%	0.13%	0.52%	0.77%	-0.33%	0.92%	-0.56%	0.06%	-0.85%
CNC(=O)c1sc(-n2cnc3cc(OC)c(OC)cc32)cc1OCc1ccccc1C(F)(F)F	-1.57%	2.7%	0.75%	-0.54%	1.63%	-0.43%	3.06%	2.24%	1.25%	0.64%
NS(=O)(=O)c1cccc(N/C=C2\C(=O)Nc3ccccc32)c1	0.02%	0.03%	0.57%	2.14%	10.2%	14.8%	2.95%	18.6%	2.13%	8%
CC1=C(C(=O)Nc2ccc3[nH]nc(C)c3c2)C(c2ccc(C(F)(F)F)cc2)CC(=O)N1 (stereo not given)	1.9%	17.1%	5.5%	37.4%	6.02%	28.8%	1.31%	11.5%	1.6%	9.4%
COC(=O)Nc1nc2cc(Oc3ccc(NC(=O)Nc4ccccc4)cc3)ccc2[nH]1	1.11%	3.26%	-0.1%	0.05%	2.4%	2.36%	2.62%	3.88%	2.09%	3.12%
CC(C)c1ccc(-c2cc(-c3c[nH]nc3-c3ccccn3)ccn2)cc1	-0.14%	-0.28%	-0.59%	2.06%	1.59%	1.63%	1.53%	2.87%	0.17%	-0.41%
CS(=O)(=O)Nc1ccc(-c2cc(-c3ccccc3)cc(C(N)=O)c2N)cc1	-0.32%	0.21%	0.74%	1.3%	3.96%	1.83%	-0.81%	0.34%	-1.22%	0.07%
NS(=O)(=O)c1ccc(N/N=C2\C(=O)Nc3cccc(CCc4ccncc4)c32)cc1	-0.78%	-0.69%	0.54%	0.31%	-0.75%	-0.48%	0.37%	2.61%	0.08%	-0.48%
Cc1cc(O)cc(C)c1/C=C/c1cncc(C(=O)OC(C)(C)C)c1	0.35%	1.93%	1.45%	2.65%	1.89%	3.7%	1.86%	3.1%	0.44%	0.31%
CN(c1ccc(NC(=O)NCCN2CCOCC2)cc1)c1ccnc(Nc2ccc(CS(C)(=O)=O)cc2)n1	-0.04%	2.59%	0.01%	0.6%	3.04%	3.65%	2.62%	3.19%	1.53%	1.23%
